# Records with an inconclusive call do not appear. Values without a mark were called inactive. Calls of active or inactive are those of the source. The call rests on the fitted dose curve; in most records, active means well fitted inhibition curve with a large enough effect; inconclusive means small, poorly fitted or top-dose-only effect; inactive means flat fitted curve, though single readings scatter.
# What was measured:
# CRL-7250 = normal cell line; test: Cytotoxic Profiling of Annotated Libraries Using Quantitative High-Throughput Screening (AID 1296008); conditions: Five cell lines viability, CellTiter-Glo ATP luminescence, 48-72 h; max response: active compounds read low; further: nearly all actives have a fitted effect of over 60% in size
# In short: (§1)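 Compounds were pin-transferred onto cells and incubated 48 or 72 hr at 37 degree Celsius, 95% humidity. CellTiter-Glo was added, plates sat 10 min at room temperature, then ATP-coupled luminescence was imaged as the viability read-out.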
# HEK293 = test: as above; conditions: Five cell lines viability, CellTiter-Glo ATP luminescence, 48-72 h; max response: active compounds read low
# In short: as §1
# On the % scale 0 is the no-effect control and ±100 the full control effect; potency means the concentration at half of the fitted maximal effect.
compound,measurement,setting,value
CC1=CC(=O)C2(OC3OC(C)C(O)C(OC(=O)/C=C/c4ccccc4)C3O)C=COC(OC3OC(CO)C(O)C(O)C3O)C12 (centres undefined),max response,CRL-7250,-3.56%
same,max response,HEK293,-0.0394%
COc1cc2c(cc1O)[C@H](c1ccc(O[C@@H]3O[C@H](CO)[C@@H](O)[C@H](O)[C@H]3O)c(OC)c1)[C@@H](CO)[C@](O)(CO)C2,max response,CRL-7250,4.77%
same,max response,HEK293,2.27%
O=C(O)/C=C/c1cc2c(cc1O[C@@H]1O[C@H](CO)[C@@H](O)[C@H](O)[C@H]1O)OCO2,max response,CRL-7250,4.22%
same,max response,HEK293,2.33%
COc1cc2ncnc(Nc3ccc(O)cc3)c2cc1OC,outcome,CRL-7250,inactive
same,max response,HEK293,-8.09%
CC(=O)OC1C[C@@]2(C)[C@@H](CC[C@@H](C)[C@]23Cc2c(O)cc4c(c2O3)CNC4=O)C(C)(C)[C@@H]1O (some centres undefined),max response,CRL-7250,2.93%
same,max response,HEK293,1.75%
Nc1ncnc2c([C@@H]3N[C@H](CO)[C@@H](O)[C@H]3O)c[nH]c12,max response,CRL-7250,-1.11%
same,max response,HEK293,1.17%
OCCc1ccc(O[C@@H]2O[C@H](CO)[C@@H](O)[C@H](O)[C@H]2O)cc1,max response,CRL-7250,2.72%
same,max response,HEK293,0.276%
O=C1NC(Cc2c[nH]c3ccccc23)C(=O)NC1Cc1cnc[nH]1 (centres undefined),outcome,CRL-7250,inactive
same,max response,HEK293,-5.57%
COC1/C=C/C(C)(O)C(SCC(N)C(=O)O)CC(=O)OC(C)C(C)CC/C=C/1C (centres undefined),max response,CRL-7250,1.64%
same,outcome,HEK293,inactive
O=C1C=CC2OC(c3ccccc3)C(O)C2O1 (centres undefined),max response,CRL-7250,-15.8%
same,Potency,HEK293,23100 nM (active)
COc1ccc(-c2nc(-c3ccc(-c4cccc(Cl)c4)o3)[nH]c2-c2ccc(OC)cc2)cc1,outcome,CRL-7250,inactive
same,Potency,HEK293,20600 nM (active)
Cc1ccc(F)cc1C(=O)Nc1ccc(C(=O)N2Cc3cccn3Cc3ccccc32)c(Cl)c1,max response,CRL-7250,-11.2%
same,Potency,HEK293,9200 nM (active)
CC1=C(C(=O)OCc2ccccc2)C(c2ccc(-c3ccccc3)cc2)NC(=O)N1CCCCCC(=O)O (centres undefined),max response,CRL-7250,-0.424%
same,max response,HEK293,-21.5%
[N-]=[N+]=N[C@]1(CO)O[C@@H](n2ccc(=O)[nH]c2=O)[C@@H](O)[C@@H]1O,max response,CRL-7250,0.828%
same,max response,HEK293,-4.49%
CCCN1CCC(c2cccc(S(C)(=O)=O)c2)CC1,max response,CRL-7250,-0.494%
same,max response,HEK293,-1.41%
C=C1C[C@]23C[C@H]1CC[C@H]2[C@@]12CC[C@H](O)[C@@](C)(C(=O)O1)[C@H]2[C@@H]3C(=O)O,max response,CRL-7250,-11.3%
same,max response,HEK293,-4.65%
Cc1cc(O)c(-c2ccc([C@@H](C)CN(C)C)cc2)c2c1[nH]c(=O)c1sccc12,Potency,CRL-7250,116 nM (active)
same,Potency,HEK293,25.9 nM (active)
CC(C)(C)c1ccc(S(=O)(=O)Nc2ccc(Cl)cc2C(=O)c2cc[n+]([O-])cc2)cc1,max response,CRL-7250,-19.6%
same,max response,HEK293,-2.23%
CN1CCN(C(=O)c2ccc3cc(CCNc4ncnc5ccc(C#N)cc45)ccc3c2)CC1,Potency,CRL-7250,4610 nM (active)
same,Potency,HEK293,2910 nM (active)
C=CC1(C)C=C2C(=O)OC(=O)C3=C(CCCC3(C)C)C2(O)CC1 (centres undefined),max response,CRL-7250,-0.556%
same,max response,HEK293,-14.3%
Fc1ccc2nc(CCC#Cc3ccccn3)cn2c1,max response,CRL-7250,-4.35%
same,max response,HEK293,-6.15%
C/C(=C\CC[C@@H](C)[C@H]1CC(O)[C@@]2(C)C3CC[C@H]4C(C)(C)[C@@H](OC5OCC(O)C(O)C5OC5OC(CO)C(O)C(O)C5O)CC[C@@]45C[C@@]35CC(O)[C@]12C)C(=O)O (some centres undefined),max response,CRL-7250,-2.5%
same,max response,HEK293,0.167%
CC1OC2OC(=O)C3(C)CC4=C(CO)C5=C(CC(=O)C4(C)C(C1=O)C23)C(C)(C)OC(=O)C5 (centres undefined),max response,CRL-7250,-28.4%
same,max response,HEK293,-12.2%
Cc1ccc([N+](=O)[O-])cc1S(=O)(=O)N(C)/N=C/c1cnc2ccc(Br)cn12,Potency,CRL-7250,82 nM (active)
same,Potency,HEK293,103 nM (active)
CC1=CC(=O)[C@H]2C(C)(C)CCC[C@]2(C)[C@@]1(O)CO,max response,CRL-7250,-8.81%
same,max response,HEK293,-15.2%
CC(C)[C@@H]1C(=O)N(S(C)(=O)=O)[C@@H]2CCN(C(=O)/C=C/CN3CCCCC3)[C@H]21,outcome,CRL-7250,inactive
same,max response,HEK293,-1.35%
COc1c2c(cc3c1-c1c(cc4c(c1OC)OCO4)CC(C)C(C)C3)OCO2 (centres undefined),max response,CRL-7250,1.23%
same,max response,HEK293,-21.6%

# Reference: PubChem BioAssay (NCATS)
